PMC5540273 (PLoS ONE, 2017)

Columns and labels:
Settings in all cases: concentration: 1 μM, replicates: in singlicate; n = 1
CAMK4 = test system: CAMK4
CAMKK1 = test system: CAMKK1
CAMKK2 = test system: CAMKK2
CASK = test system: CASK
CDC2L1 = test system: T1, CDC2L1
T1 construct: gene CDK11B

CDC2L2 = test system: CDC2L2
CDC2L5 = test system: T2, CDC2L5
T2 construct: gene CDK13

CDK11 = test system: T3, CDK11
T3 construct: gene CDK19

CDK2 = test system: CDK2
CDK3 = test system: CDK3
CDK4-cyclinD1 = test system: CDK4-cyclinD1
CDK4-cyclinD3 = test system: CDK4-cyclinD3
CDK4 = test system: CDK4
CDK5 = test system: CDK5
CDK7 = test system: CDK7
CDK8 = test system: CDK8
CDK9 = test system: CDK9
CDKL1 = test system: CDKL1
CDKL2 = test system: CDKL2
CDKL3 = test system: CDKL3
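Further: KINOMEscan kinase panel screen.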

SMILES	%Inh (CAMK4) [%]	%Inh (CAMKK1) [%]	%Inh (CAMKK2) [%]	%Inh (CASK) [%]	%Inh (CDC2L1) [%]	%Inh (CDC2L2) [%]	%Inh (CDC2L5) [%]	%Inh (CDK11) [%]	%Inh (CDK2) [%]	%Inh (CDK3) [%]	%Inh (CDK4-cyclinD1) [%]	%Inh (CDK4-cyclinD3) [%]	%Inh (CDK4) [%]	%Inh (CDK5) [%]	%Inh (CDK7) [%]	%Inh (CDK8) [%]	%Inh (CDK9) [%]	%Inh (CDKL1) [%]	%Inh (CDKL2) [%]	%Inh (CDKL3) [%]
Cc1c(Cn2c(C)c(C)n3c(=O)cc(N4CCOCC4)nc23)cccc1C(F)(F)F [GSK2328680]	0	0	10	16	0	14	0	0	2	7	0	0	0	0	0	34	0	100	6	0
O=C(Nc1n[nH]c2nc(-c3ccco3)c(Br)cc12)C1CCN(Cc2ccccc2)C1.O=C(O)[C@H](O)[C@@H](O)C(=O)O (stereo not shown) [SB-742034]	0	20	25	40	20	36	44	0	13	0	0	0	14	8	81	0	0	51	69	0
COc1ccc(Nc2nccc(N3CCC(NC(=O)c4cc5ccccc5s4)C3)n2)cc1 (stereo not shown) [GSK1379738]	0	11	2	21	0	17	0	41	0	12	0	6	19	0	0	6	2	8	35	0
CSc1ccc(-c2nc3n(c2-c2ccncc2)CCC3)cc1 [SKF-105561]	30	0	0	3	15	24	30	0	0	0	0	0	27	0	0	0	0	7	0	0
COc1ccc(Nc2nccc(NCCNC(=O)Nc3cc(C)ccc3C)n2)cc1 [GSK1379899]	0	13	0	0	0	0	0	0	0	6	0	0	3	0	0	13	0	0	21	0
Cc1cnc(N)c(/C=C/c2cncc(C(=O)NCCc3ccc(Cl)cc3Cl)c2)c1.Cl [GSK190937]	0	7	20	7	0	17	0	92.8	0	6	0	0	16	0	0	88	0	0	15	0
COc1ccc2cc(-c3nc(-c4ccccc4C(C)C)[nH]c3-c3ccncc3)ccc2c1 [SB-660566]	7	8	0	7	0	2	0	33	0	13	0	19	9	0	0	0	0	0	9	0
Fc1ccc(-c2nc[nH]c2-c2ccncc2)cc1 [SB-217360]	0	0	1	13	0	0	0	0	0	0	0	0	15	0	0	38	0	12	16	2
CCn1c(-c2ccccc2)nc2cnccc21 [SB-733416]	13	0	0	18	0	0	98.3	0	12	19	0	6	3	0	0	0	0	0	9	0
Cc1ccc(NC(=O)Nc2ccc(Cl)c(C(F)(F)F)c2)cc1-c1ccc(C(=O)Nc2ccncc2)cc1 [GSK1398470]	0	0	0	0	0	20	0	11	0	0	0	0	0	0	0	36	0	86	34	0
Cc1ccc(NC(=O)Nc2ccc(Cl)cc2)cc1-c1ccc(C(=O)Nc2ccncc2)cc1 [GSK1398472]	0	0	0	21	0	13	0	8	0	8	0	10	2	0	0	8	0	3	19	1
Cc1ccccc1-c1cc(-c2c[nH]nc2-c2ccccn2)ccn1 [GW680061]	0	0	0	25	0	9	0	2	0	17	0	0	0	0	0	23	0	0	10	0
O=C(Nc1n[nH]c2nc(-c3cccs3)c(Br)cc12)C1CCCC1 [SB-743341]	0	7	0	12	1	0	13	0	75	67	11	40	16	24	60	75	27	10	87	0
COC(=O)c1cccc(NC(=O)NC2CCN(c3ccnc(Nc4ccc(OC)cc4)n3)C2)c1 (stereo not shown) [GSK1379746]	0	0	0	2	0	32	0	76	5	9	34	0	19	0	0	48	1	14	77	0
CNC(=O)c1ccc(C)c(-n2c(C)cc(OCc3ccc(F)cc3F)c(Br)c2=O)c1	0	0	1	0	0	0	0	57	0	15	0	0	0	0	4	4	0	91.9	3	25
Cn1cncc1C(=O)NC1CCN(c2ccnc(Nc3ccc(F)cc3)n2)C1 (stereo not shown) [GSK1379717]	0	30	32	14	0	6	0	3	0	0	0	14	2	0	0	29	0	99	3	99.5

SMILES	%Inh (CAMK4) [%]	%Inh (CAMKK1) [%]	%Inh (CAMKK2) [%]	%Inh (CASK) [%]	%Inh (CDC2L1) [%]	%Inh (CDC2L2) [%]	%Inh (CDC2L5) [%]	%Inh (CDK11) [%]	%Inh (CDK2) [%]	%Inh (CDK3) [%]	%Inh (CDK4-cyclinD1) [%]	%Inh (CDK4-cyclinD3) [%]	%Inh (CDK4) [%]	%Inh (CDK5) [%]	%Inh (CDK7) [%]	%Inh (CDK8) [%]	%Inh (CDK9) [%]	%Inh (CDKL1) [%]	%Inh (CDKL2) [%]	%Inh (CDKL3) [%]
COc1ccc(Nc2nccc(N3CCC(NC(=O)C(C)c4ccc(Cl)cc4)CC3)n2)cc1 (stereo not shown) [GSK1379812]	0	0	31	3	0	10	0	63	0	0	0	0	33	0	0	20	0	4	0	0
Cc1cccc2c(-c3ccncn3)c(-c3ccc(F)cc3)nn12 [GW515532]	0	0	0	0	0	3	0	0	0	3	0	0	0	0	0	10	0	0	13	0
O=C(Nc1n[nH]c2nc(-c3cccs3)c(Br)cc12)C1CC1 [SB-735297]	0	0	0	13	1	12	24	0	77	26	0	0	0	0	16	0	0	34	96.4	0
CNc1cc(-c2ccc3c(N)n[nH]c3c2)nc(N)n1 [GSK2224810]	0	5	11	6	3	30	0	8	0	9	3	0	18	0	2	26	0	17	0	0
COc1cc2ncnc(Nc3cccc(Br)c3)c2cc1OC.Cl [GI230329]	0	20	16	18	0	14	0	0	0	6	36	0	42	0	0		0	14	24	0
COc1ccc(Nc2nccc(N3CCC(NC(=O)C(C)c4ccc(Cl)cc4)C3)n2)cc1 (stereo not shown) [GSK1379735]	0	18	5	48	6	6	0	21	0	24	0	0	23	0	0	35	0	100	29	0
O=C1NC(=O)C(c2ccc(Cl)cc2)=C1Nc1ccc(O)cc1 [SB-340867]	0	0	0	4	0	0	0	0	0	4	0	0	0	0	0	11	0	12	41	0
CC[C@@H]1CO[C@H](C(=O)Nc2ccccc2)CN1c1cc(-c2ccc3c(N)n[nH]c3c2)nc(NC)n1 [GSK2376236]	0	5	22	8	8	14	0	12	0	9	0	5	0	0	0	5	0	8	6	0
CNc1nc(-c2ccc3c(N)n[nH]c3c2)cc(N2C[C@@H](C(=O)NC3CCCCC3)OC[C@H]2C)n1 [GSK2375584]	0	21	35	12	0	25	0	16	0	0	3	7	100	0	3	45	0	13	0	0
Fc1ccc(-c2nc3n(c2-c2ccncc2)CCS3)cc1 [GI98581]	0	8	0	20	0	0	0	7	6	24	0	0	31	6	0	19	0	2	4	0
COc1ccc(-c2coc3ccc(-c4nnc(C)o4)cc23)cc1	13	0	16	0	0	0	21	0	0	0	0	0	0	0	0	0	0	24	0	0
COc1ccc(CSc2nnc(-c3ccc4c(c3)CCO4)o2)cc1	0	1	15	0	0	0	90	0	0	0	0	0	0	0	0	0	0	0	0	0
CC(=O)c1c(C)c2cnc(Nc3ccn(C)n3)nc2n(C2CCCC2)c1=O	0	7	13	12	0	100	0	2	3	0	99.6	98.4	19	0	0	0	18	0	0	0
CC(C)c1ccc(O)cc1Nc1ccnc2ccc(C(F)(F)F)cc12 [GW482059]	14	0	0	0	0	5	0	0	0	0	85	0	0	0	0	25	0	0	5	0
Nc1cccc(-c2ccc3c(N)n[nH]c3c2)n1 [GSK2192730]	0	27	22	14	0	22	0	3	0	7	0	0	0	0	92.8	0	16	0	13	0
